Experimental data as given in PubChem BioAssay (NCATS).
Results filed as inconclusive are left out. Active and inactive are the calls of the source. The call rests on the fitted dose curve; in most records, active means well fitted curve in the direction sought with a large enough effect; inconclusive means small, poorly fitted or top-dose-only effect, or another doubt; inactive means no such curve, though single readings can be large; an effect the other way counts as inactive or inconclusive.

System: NIH3T3
Assay: Cytotoxic Profiling of Annotated Libraries Using Quantitative High-Throughput Screening (AID 1296008); further: nearly all actives have a fitted effect of over 60% in size
Conditions: Five cell lines viability, CellTiter-Glo ATP luminescence, 48-72 h; max response: hits give low values
How it was run: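 Cytotoxicity was measured as CellTiter-Glo ATP luminescence, read after 10 min at room temperature. Compound treatment of the cells lasted 48 or 72 hr at 37 degrees Celsius in a qHTS format.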
On the % scale 0 is the no-effect control and ±100 the full control effect; potency means the concentration at half of the fitted maximal effect.

Row | SMILES | max response | Potency | outcome
1 | C=C1C(=O)O[C@@H]2CC(C)=C([C@@H](C)CCCO)[C@@H](OC(=O)C(C)C)[C@H]12 | -12.2% (inactive) |  | 
2 | C=C(C)C(=O)O[C@H]1[C@H]2C(=C)C(=O)O[C@@H]2C[C@@H](C)/C=C\C(=O)[C@](C)(O)[C@@H]1OC(C)=O |  | 7.09 µM (active) | 
3 | C=C1[C@@H](C2=CC(=O)OC2)CC[C@@]2(O)[C@@H]1CC1[C@H]2CC[C@@H]2C[C@@H](O[C@H]3O[C@@H](C)[C@@H](O[C@@H]4O[C@H](CO[C@@H]5O[C@H](CO)[C@@H](O)[C@H](O)[C@H]5O)[C@@H](O)[C@H](O)[C@H]4O)[C@H](OC)[C@H]3O)CC[C@]12C (stereo partly specified) |  |  | inactive
4 | CCS(=O)(=O)N(Cc1cccnc1)c1cccc(-c2ccc(C#N)cc2)c1 | -19.5% (inactive) |  | 
5 | C=C1[C@@H](C)[C@H]2[C@H](Cc3c[nH]c4ccccc34)NC(=O)[C@]23C(=O)/C=C/C(=O)[C@H](O)/C(C)=C\[C@@H](C)C/C=C/[C@H]3[C@@H]1O |  | 3.55 µM (active) | 
6 | CNCc1ccc(C)c(NC(=O)c2ccc(Nc3nc(-c4ccccc4)c4ccccc4n3)cc2)c1 |  | 18.4 µM (active) | 

System: C33A
Assay: Primary qHTS to identify gynecologic anti-cancer compounds using libraries of approved drugs and bioactive compounds (AID 1345084); further: nearly all actives have a fitted effect of over 55% in size
Conditions: Gynecologic cancer cell panel viability, ATPlite luminescence, 48 h; series mostly up to 57.5 µM; activity change, negative = cytotoxicity: at the top concentration
How it was run: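 Five-concentration response, 48 h; readout is ATP-driven luciferase luminescence.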

Row | SMILES | activity change, negative = cytotoxicity | Potency
7 | C=C1C(=O)O[C@@H]2CC(C)=C([C@@H](C)CCCO)[C@@H](OC(=O)C(C)C)[C@H]12 | -21.9% [at 38.5 µM] (inactive) | 
8 | Nc1ncnc2c1ncn2[C@@H]1O[C@H](CO)C[C@H]1O | -19.4% (inactive) | 
9 | OCC(Cc1ccccc1)Nc1nc(Oc2ccc3c(c2)CCC3)nc2c1ncn2Cc1ccc(-c2ccccc2)cc1 (stereo unspecified) | -0.219% (inactive) | 
10 | CC1(C)CC23[C@@H]4CC(=O)[C@@H]2COC(=O)[C@@H]3CC[C@H]41 | -2.34% (inactive) | 
11 | CC[C@H](CO)Nc1nc(Nc2cccc(-c3ccccn3)c2)c2ncn(C(C)C)c2n1 | -3.26% (inactive) | 
12 | Cc1ccccc1C(=O)Nc1ccc(C(=O)N2CCC[C@@H](O)c3cc(Cl)ccc32)c(C)c1 | 2.18% (inactive) | 
13 | CCCCn1c(-c2ccccc2)nc(-c2ccccc2)c1CN(Cc1ccc2c(c1)OCO2)Cc1ccc2c(c1)OCO2 | -9.61% (inactive) | 
14 | CC1CCN(C(c2ccc(F)cc2)c2ccc(C(C)C(=O)O)cc2-c2ccc(C(F)(F)F)cc2)CC1 (stereo unspecified) | -23.5% (inactive) | 
15 | OCC(CO)(CO)NCC(O)Cn1c2ccc(Cl)cc2c2cc(Cl)ccc21 (stereo unspecified) | -0.0991% (inactive) | 
16 | COCCOCCOc1ccc(C2=N[C@@](C)(C(=O)O)CS2)c(O)c1 | -6.65% (inactive) | 
17 | C=C(C)C(=O)O[C@H]1[C@H]2C(=C)C(=O)O[C@@H]2C[C@@H](C)/C=C\C(=O)[C@](C)(O)[C@@H]1OC(C)=O |  | 11.2 µM (active)
18 | CC(C)N(CCCNC(=O)Nc1ccc(C(C)(C)C)cc1)C[C@H]1O[C@@H](n2cc(Br)c3c(N)ncnc32)[C@H](O)[C@@H]1O | -3.68% (inactive) | 
19 | O=C(c1ccc(F)c(F)c1Nc1ccc(I)cc1F)N1CC(O)(C2CCCCN2)C1 (stereo unspecified) |  | 35.5 µM (active)
20 | O=[N+]([O-])c1ccc(-[n+]2nc(-c3ccccc3)nn2-c2ccc(I)cc2)cc1 | -5.38% (inactive) | 
21 | COc1ccccc1NC(=O)Nc1ccc2ccccc2c1 | -9.49% (inactive) | 
22 | CN1CCN(C(=O)c2ccc(Nc3nccc(-c4cccs4)n3)cc2Cl)CC1 | -1.35% (inactive) | 
23 | Cn1cc(-c2cnc3ccc4ccc(CS(=O)(=O)NCc5ccccn5)cc4c(=O)c3c2)cn1 | 0.689% (inactive) | 
24 | C=C1[C@@H](C2=CC(=O)OC2)CC[C@@]2(O)[C@@H]1CC1[C@H]2CC[C@@H]2C[C@@H](O[C@H]3O[C@@H](C)[C@@H](O[C@@H]4O[C@H](CO[C@@H]5O[C@H](CO)[C@@H](O)[C@H](O)[C@H]5O)[C@@H](O)[C@H](O)[C@H]4O)[C@H](OC)[C@H]3O)CC[C@]12C (stereo partly specified) |  | 3.55 µM (active)
25 | C=C(C)[C@@H]1CC[C@]2(C(=O)O)CC[C@]3(C)C(CCC4[C@@]5(C)C[C@@H](O)[C@H](O)C(C)(C)C5CC[C@]43C)C12 (stereo partly specified) | -23.3% [at 25.3 µM] (inactive) | 
26 | CCN(CCCOc1ccc2c(Nc3cc(CC(=O)Nc4cccc(F)c4)[nH]n3)ncnc2c1)CCOP(=O)(O)O | -5.15% (inactive) | 
27 | CCS(=O)(=O)N(Cc1cccnc1)c1cccc(-c2ccc(C#N)cc2)c1 | -9.07% (inactive) | 
28 | CC(C)CCC[C@@H](C)[C@H]1CC[C@H]2[C@@H]3CC=C4C[C@@H](OC(=O)NCCN(C)C)CC[C@]4(C)[C@H]3CC[C@]12C | -1.24% (inactive) | 
29 | O=C(NNc1ccccc1)c1ccncc1 | 3.31% (inactive) | 
30 | C=C1[C@@H](C)[C@H]2[C@H](Cc3c[nH]c4ccccc34)NC(=O)[C@]23C(=O)/C=C/C(=O)[C@H](O)/C(C)=C\[C@@H](C)C/C=C/[C@H]3[C@@H]1O | -18.1% [at 25.3 µM] (inactive) | 
31 | CC(C)(C)c1ccc(CNC(=S)NCc2ccc(NS(C)(=O)=O)c(F)c2)cc1 | -16.8% (inactive) | 
